The test relates to HepG2. The experiment in a line: GSK_TCMDC: Percent inhibition of human HepG2 cell line. Test compounds present at 10uM. It counts as functional.
In the case of `COc1ccc(NC(=O)/C=C/c2ccccc2Cl)cc1OCCN1CCN(c2ccncc2)CC1`, the Inhibition was 7%. As for `Cc1cccc2nc(-c3cccc(-c4cccc(NC(=O)C(C)CN(C)C)c4)c3)[nH]c12` (stereo not given), the figure is 16%. The result for `COc1cc2nc(NCCc3ccccc3)nc(NCCCc3ccccc3)c2cc1OC` reads 21%; that for `CCOC(=O)c1cc(C(=O)OC)c2ccccn12`, 44%; that for `CCN(CC)CCNc1ccnc2[nH]c3ccc(Cl)cc3c12`, 3%.

Take `Cc1cccc2nc(-c3ccc(-c4cccc(CNC5CCN(C)CC5)c4)s3)[nH]c12.O=C(O)C(F)(F)F`: the Inhibition amounted to 21%. As for `Cn1cncc1-c1cc2c(Nc3ccc(OCc4ccccc4)cc3)ncnc2cn1`, the figure is 0%; as for `CC(=O)Nc1cc(C(=O)Nc2cccc(-c3csc(-c4nc5ccccc5[nH]4)c3)c2)ccc1C`, 31%. As for `COc1ccc2ncc(F)c([C@H](O)CN3CCC(NCc4ccc5c(c4)NC(=O)CS5)CC3)c2c1.Cl`, the figure is 7%; as for `COCCCNc1sc(S(=O)(=O)c2ccccc2)nc1S(=O)(=O)c1ccc(C)cc1`, 7%.

As for `COc1ccc2ncc(OC)c(CCN3CC[C@@H](NCc4ccc5c(n4)NC(=O)CS5)[C@H](O)C3)c2n1`, the Inhibition was 21%. The result for `O=C(NCc1cccc2ccccc12)C1CCCN(C(=O)c2ccc(O)c(-c3ccc(Cl)c(Cl)c3)c2)C1` (stereo not given) reads 1%; that for `O=C(Nc1cccc(-c2cccc(-c3nc4cc(F)ccc4[nH]3)c2)c1)Nc1ccc2c(c1)OCO2`, 30%.

Compound `CCOc1ccc2c(c1)C(C)(c1ccc3c(c1)C(C)CC(C)(C)N3)CC(C)(C)N2` (stereo not given) gave an Inhibition of 5%. For `CC(C)(CNCc1ccc(C(F)(F)F)cc1)c1nc(-c2ccc(Cl)c(O)c2)c(-c2ccncc2)[nH]1.Cl`, the Inhibition was 42%. As for `CCN(CC)CCN(CCCc1ccc(-c2ccc(C(F)(F)F)cc2)cc1)C(=O)Cn1c(CCc2cccc(F)c2F)nc(=O)c2c1CCC2.O=C(O)C(O)C(O)C(=O)O`, the figure is 38%; as for `Cc1cc(C(=O)Nc2ccc(OCc3ccccc3)cc2)on1`, 1%; as for `O=C(Cc1cccnc1)Nc1cccc(-c2cccc(-c3nc4cc(C(F)(F)F)ccc4[nH]3)c2)c1`, 42%. The result for `Cc1ccc(O)cc1Nc1ccnc2cc(-c3csc(CNCCN4CCOCC4)n3)ccc12` reads 6%; that for `CC(C)(CNC(=O)/C=C/c1ccc(Cl)c(Cl)c1)CNc1cc(=O)c2ccccc2[nH]1`, 0%.

As for `COc1ccc2ccccc2c1CNCCCCCCNCc1c(OC)ccc2ccccc12.Cl`, the Inhibition was 99%. The result for `O=C(Nc1ccc2c(c1)CCC2)c1nc(N2CCN(c3ccncc3)CC2)ccc1Cl.O=C(O)C(F)(F)F` reads 55%. As for `Nc1nc(N)c2cc(C#Cc3ccc(-c4ccccc4)cc3)ccc2n1`, the figure is 20%; as for `O=C(/C=C/c1ccc([N+](=O)[O-])cc1)N1CCC(NS(=O)(=O)c2ccc(Br)cc2)CC1`, 0%; as for `O=S(=O)(c1ccc(OC(F)(F)F)cc1)C1CC2CCC(C1)N2S(=O)(=O)c1ccc(Cl)c(C(F)(F)F)c1` (stereo not given), 1%. `CCc1nc(N)nc(N)c1CCCOc1ccccc1Cl.Cl` registered an Inhibition of 61%.

For `Clc1nc2ccccn2c1C=Cc1ccc2ccccc2n1`, the Inhibition is listed as 0%. Regarding `CCOc1ccc(C(=O)Nc2nonc2-c2ccc(OC)c(OC)c2)cc1`, the Inhibition is 7%. The result for `Cc1ncc([N+](=O)[O-])n1CCOC(=O)NC(NCC1COc2ccccc2O1)C(Cl)(Cl)Cl` (stereo not given) reads 0%. For the compound `CC(=O)Nc1cccc(C(=O)Nc2cccc(-c3csc(-c4nc5ccccc5[nH]4)c3)c2)c1`, the Inhibition amounted to 39%. As for `CCc1cn(C)c2c(N3CCCC3=O)cc(C(=O)N[C@@H](Cc3ccccc3)[C@H](O)CNC(C)(C)c3cccc(C(F)(F)F)c3)cc12`, the figure is 22%. As for `CCN(CCCN1CCCCC1)c1cc(C)nc(Nc2ccc(C)cc2)n1.O=C(O)C(F)(F)F`, the figure is 17%.

`Cl.NCC(=O)Nc1cccc(Nc2nccc(-c3c(-c4cccc(NC(=O)c5ccccc5)c4)nn4ccccc34)n2)c1` came in with an Inhibition of 45%. The result for `NC(=O)c1cccc(CN2Cc3ccccc3OC3(CCN(Cc4c[nH]c5cnccc45)CC3)C2)c1.O=C(O)C(F)(F)F` reads 9%; that for `CCN(CC)CCOc1ccc(N(Cc2ccc(C(C)(C)C)cc2)C(=O)c2ccc(Cc3ccccc3)cc2)cc1OC.Cl`, 5%; that for `COC(=O)c1ccccc1N1CCN(CCCCNC(=O)c2ccc(NC(=O)c3cc(Cl)cc(Cl)c3)cc2)CC1`, 20%. As for `COc1ccc(CNCc2ccccc2)cc1-c1cccc(S(=O)(=O)NCCN2CCCC2)c1.O=C(O)C(F)(F)F`, the figure is 37%; as for `CC(=O)Nc1ccc(C(=O)Nc2ccc(-c3cccc(-c4nc5cc(C(F)(F)F)ccc5[nH]4)c3)cc2)cn1`, 29%. As for `CC(C)N1CCC(N(Cc2ccc(-c3ccc(C(F)(F)F)cc3)cc2)C(=O)Cn2c(CCc3cccc(F)c3F)cc(=O)c3ccccc32)CC1.O=C(O)C(O)C(O)C(=O)O`, the figure is 50%. As to `N=C(N)NN=CC(=O)Nc1ccc(C(F)(F)F)cc1.O=S(=O)(O)O`, the Inhibition turned out to be 5%.

The record behind these values is ChEMBL document CHEMBL1157539, “Thousands of chemical starting points for antimalarial lead identification” (Nature, 2010).
